# Reference: the supplement of paper PMC4466140
# Tests used:
# Assay in all cases: SPOT peptide array binding signal intensity (averaged, normalized) (arbitrary units (background-subtracted, floor 0; scale differs between SH3 domains)); higher = stronger binding of the SH3 domain to the peptide
# AgAbp1 = biological target: AgAbp1
# Experimental: (§1)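 GST-tagged SH3 domains from S. cerevisiae (Sc), A. gossypii (Ag), C. albicans (Ca) and S. pombe (Sp) were incubated at 10 ug/ml overnight at 4 C on cellulose SPOT membranes carrying 292 synthetic 15-mer peptides mined from the S. cerevisiae proteome (cysteines replaced by serines). Binding was detected with anti-GST antibody, HRP secondary and chemiluminescence, quantified with Genespotter, and reported as normalized spot intensities averaged over biological replicates.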
# AgBbc1 = biological target: AgBbc1
# Experimental: as §1
# AgBem1-D1 = biological target: AgBem1-D1
# Experimental: as §1
# AgBzz1-D1 = biological target: AgBzz1-D1
# Experimental: as §1
# AgBzz1-D2 = biological target: AgBzz1-D2
# Experimental: as §1
# AgCyk3 = biological target: AgCyk3
# Experimental: as §1
# AgFus1 = biological target: AgFus1
# Experimental: as §1
# AgHof1 = biological target: AgHof1
# Experimental: as §1
# AgHse1 = biological target: AgHse1
# Experimental: as §1
# AgLsb1 = biological target: AgLsb1
# Experimental: as §1
# AgLsb4 = biological target: AgLsb4
# Experimental: as §1
# AgMyo5 = biological target: AgMyo5
# Experimental: as §1
# AgNbp2 = biological target: AgNbp2
# Experimental: as §1
# AgRvs167 = biological target: AgRvs167
# Experimental: as §1
# AgSho1 = biological target: AgSho1
# Experimental: as §1
# AgSla1-D1-D2 = biological target: AgSla1-D1-D2
# Experimental: as §1
# AgSla1-D3 = biological target: AgSla1-D3
# Experimental: as §1
# CaAbp1-D1 = biological target: CaAbp1-D1
# Experimental: as §1
# CaAbp1-D2 = biological target: CaAbp1-D2
# Experimental: as §1
# CaBbc1 = biological target: CaBbc1
# Experimental: as §1
# CaBem1-D1 = biological target: CaBem1-D1
# Experimental: as §1
# CaBzz1-D1 = biological target: CaBzz1-D1
# Experimental: as §1
# CaBzz1-D2 = biological target: CaBzz1-D2
# Experimental: as §1
# CaCyk3 = biological target: CaCyk3
# Experimental: as §1
# CaFus1 = biological target: CaFus1
# Experimental: as §1
# CaHof1 = biological target: CaHof1
# Experimental: as §1
# CaHse1 = biological target: CaHse1
# Experimental: as §1
# CaLsb1 = biological target: CaLsb1
# Experimental: as §1
# CaLsb4 = biological target: CaLsb4
# Experimental: as §1
# CaMyo5 = biological target: CaMyo5
# Experimental: as §1
# CaNbp2 = biological target: CaNbp2
# Experimental: as §1
# CaRvs167 = biological target: CaRvs167
# Experimental: as §1
# CaRvs167-3 = biological target: CaRvs167-3
# Experimental: as §1
# CaSho1 = biological target: CaSho1
# Experimental: as §1
# CaSla1-D1-D2 = biological target: CaSla1-D1-D2
# Experimental: as §1
# CaSla1-D3 = biological target: CaSla1-D3
# Experimental: as §1
# ScAbp1 = biological target: ScAbp1
# Experimental: as §1
# ScBbc1 = biological target: ScBbc1
# Experimental: as §1
# ScBem1-D1 = biological target: ScBem1-D1
# Experimental: as §1
# ScBzz1-D1 = biological target: ScBzz1-D1
# Experimental: as §1
# ScBzz1-D2 = biological target: ScBzz1-D2
# Experimental: as §1
# ScCyk3 = biological target: ScCyk3
# Experimental: as §1
# ScFus1 = biological target: ScFus1
# Experimental: as §1
# ScHof1 = biological target: ScHof1
# Experimental: as §1
# ScHse1 = biological target: ScHse1
# Experimental: as §1
# ScLsb1 = biological target: ScLsb1
# Experimental: as §1
# ScLsb2 = biological target: ScLsb2
# Experimental: as §1
# ScLsb3 = biological target: ScLsb3
# Experimental: as §1
# ScLsb4 = biological target: ScLsb4
# Experimental: as §1
# ScMyo3 = biological target: ScMyo3
# Experimental: as §1
# ScMyo5 = biological target: ScMyo5
# Experimental: as §1
# ScNbp2 = biological target: ScNbp2
# Experimental: as §1
# ScPex13 = biological target: ScPex13
# Experimental: as §1
# ScRvs167 = biological target: ScRvs167
# Experimental: as §1
# ScSho1 = biological target: ScSho1
# Experimental: as §1
# ScSla1-D1-D2 = biological target: ScSla1-D1-D2
# Experimental: as §1
# ScSla1-D3 = biological target: ScSla1-D3
# Experimental: as §1
# SpAbp1-D1 = biological target: SpAbp1-D1
# Experimental: as §1
# SpBbc1 = biological target: SpBbc1
# Experimental: as §1
# SpBzz1-D1 = biological target: SpBzz1-D1
# Experimental: as §1
# SpBzz1-D2 = biological target: SpBzz1-D2
# Experimental: as §1
# SpCyk3 = biological target: SpCyk3
# Experimental: as §1
# SpHof1 = biological target: SpHof1
# Experimental: as §1
# SpHof1-2 = biological target: SpHof1-2
# Experimental: as §1
# SpHof1-3 = biological target: SpHof1-3
# Experimental: as §1
# SpHse1 = biological target: SpHse1
# Experimental: as §1
# SpLsb1 = biological target: SpLsb1
# Experimental: as §1
# SpLsb4 = biological target: SpLsb4
# Experimental: as §1
# SpMyo1 = biological target: SpMyo1
# Experimental: as §1
# SpNbp2 = biological target: SpNbp2
# Experimental: as §1
# SpPex13 = biological target: SpPex13
# Experimental: as §1
# SpRvs167 = biological target: SpRvs167
# Experimental: as §1
# SpSla1-D1-D2 = biological target: SpSla1-D1-D2
# Experimental: as §1
# SpSla1-D3 = biological target: SpSla1-D3
# Experimental: as §1
binder,measurement,setting,value
QRIRKIPGIPLMSVG,SPOT peptide array binding signal intensity,AgAbp1,26
same,SPOT peptide array binding signal intensity,AgBbc1,184
same,SPOT peptide array binding signal intensity,AgBem1-D1,63.5
same,SPOT peptide array binding signal intensity,AgBzz1-D1,19.5
same,SPOT peptide array binding signal intensity,AgBzz1-D2,34
same,SPOT peptide array binding signal intensity,AgCyk3,1
same,SPOT peptide array binding signal intensity,AgFus1,296
same,SPOT peptide array binding signal intensity,AgHof1,29.2
same,SPOT peptide array binding signal intensity,AgHse1,194
same,SPOT peptide array binding signal intensity,AgLsb1,13.8
same,SPOT peptide array binding signal intensity,AgLsb4,258
same,SPOT peptide array binding signal intensity,AgMyo5,≤ 0
same,SPOT peptide array binding signal intensity,AgNbp2,486
same,SPOT peptide array binding signal intensity,AgRvs167,54.8
same,SPOT peptide array binding signal intensity,AgSho1,104
same,SPOT peptide array binding signal intensity,AgSla1-D1-D2,40.5
same,SPOT peptide array binding signal intensity,AgSla1-D3,11.5
same,SPOT peptide array binding signal intensity,CaAbp1-D1,253
same,SPOT peptide array binding signal intensity,CaAbp1-D2,358
same,SPOT peptide array binding signal intensity,CaBbc1,226
same,SPOT peptide array binding signal intensity,CaBem1-D1,34.5
same,SPOT peptide array binding signal intensity,CaBzz1-D1,162
same,SPOT peptide array binding signal intensity,CaBzz1-D2,106
same,SPOT peptide array binding signal intensity,CaCyk3,49.5
same,SPOT peptide array binding signal intensity,CaFus1,707
same,SPOT peptide array binding signal intensity,CaHof1,0.25
same,SPOT peptide array binding signal intensity,CaHse1,94.2
same,SPOT peptide array binding signal intensity,CaLsb1,1.25
same,SPOT peptide array binding signal intensity,CaLsb4,2460
same,SPOT peptide array binding signal intensity,CaMyo5,1.5
same,SPOT peptide array binding signal intensity,CaNbp2,549
same,SPOT peptide array binding signal intensity,CaRvs167,296
same,SPOT peptide array binding signal intensity,CaRvs167-3,6.5
same,SPOT peptide array binding signal intensity,CaSho1,303
same,SPOT peptide array binding signal intensity,CaSla1-D1-D2,817
same,SPOT peptide array binding signal intensity,CaSla1-D3,38.5
same,SPOT peptide array binding signal intensity,ScAbp1,99
same,SPOT peptide array binding signal intensity,ScBbc1,32.5
same,SPOT peptide array binding signal intensity,ScBem1-D1,13.5
same,SPOT peptide array binding signal intensity,ScBzz1-D1,2
same,SPOT peptide array binding signal intensity,ScBzz1-D2,25
same,SPOT peptide array binding signal intensity,ScCyk3,7
same,SPOT peptide array binding signal intensity,ScFus1,284
same,SPOT peptide array binding signal intensity,ScHof1,2
same,SPOT peptide array binding signal intensity,ScHse1,553
same,SPOT peptide array binding signal intensity,ScLsb1,9.25
same,SPOT peptide array binding signal intensity,ScLsb2,13
same,SPOT peptide array binding signal intensity,ScLsb3,3970
same,SPOT peptide array binding signal intensity,ScLsb4,349
same,SPOT peptide array binding signal intensity,ScMyo3,≤ 0
same,SPOT peptide array binding signal intensity,ScMyo5,≤ 0
same,SPOT peptide array binding signal intensity,ScNbp2,672
same,SPOT peptide array binding signal intensity,ScPex13,408
same,SPOT peptide array binding signal intensity,ScRvs167,1160
same,SPOT peptide array binding signal intensity,ScSho1,1280
same,SPOT peptide array binding signal intensity,ScSla1-D1-D2,1610
same,SPOT peptide array binding signal intensity,ScSla1-D3,64
same,SPOT peptide array binding signal intensity,SpAbp1-D1,116
same,SPOT peptide array binding signal intensity,SpBbc1,9.25
same,SPOT peptide array binding signal intensity,SpBzz1-D1,176
same,SPOT peptide array binding signal intensity,SpBzz1-D2,5.75
same,SPOT peptide array binding signal intensity,SpCyk3,5
same,SPOT peptide array binding signal intensity,SpHof1,140
same,SPOT peptide array binding signal intensity,SpHof1-2,51.5
same,SPOT peptide array binding signal intensity,SpHof1-3,440
same,SPOT peptide array binding signal intensity,SpHse1,242
same,SPOT peptide array binding signal intensity,SpLsb1,17
same,SPOT peptide array binding signal intensity,SpLsb4,3060
same,SPOT peptide array binding signal intensity,SpMyo1,≤ 0
same,SPOT peptide array binding signal intensity,SpNbp2,359
same,SPOT peptide array binding signal intensity,SpPex13,22
same,SPOT peptide array binding signal intensity,SpRvs167,1140
same,SPOT peptide array binding signal intensity,SpSla1-D1-D2,89.5
same,SPOT peptide array binding signal intensity,SpSla1-D3,27
